PubChem BioAssay AID1272365 (Small Molecule Screening Facility, UW Madison, 2018)
Where “and” joins values, the source holds several entries; their conditions need not be identical. Equal values may be shown once. The whole screen tested about 430,000 compounds, of which about 2,600 (0.6%) were called active. What follows is part of a selection rich in actives, with near analogues and random picks from the rest. Unmarked numbers belong to inactive results. No stated cut-off is given here; in the data, active means inhibition mostly above about 37% (no sharp cut-off); inactive means mostly below about 20%.

tested on: PriA–SSB C-terminal tail interaction (Klebsiella pneumoniae); test: inhibitors of Klebsiella pneumoniae PriA binding to SSB C-terminal tail, primary screen, biochemical, AlphaScreen (AID 1272365); conditions: AlphaScreen SSBct-PriA binding, biotinylated peptide; at 33 µM, stronger effect = higher value;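 on inhibition: plate controls were negative control peptide for no effect and reference peptide for full effect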

SMILES | inhibition
O=[N+]([O-])c1ccccc1Nc1ccc(O)cc1 | 46.7% (active)
Cc1ccc(NC(=O)Cc2csc(SCC(=O)c3ccc4c(c3)OCO4)n2)cc1F | 0%
CC(C)C(NC(=O)c1ccc([N+](=O)[O-])cc1)c1nc2ccccc2[nH]1 (stereo not given) | -6%
Brc1cccc(-c2nnc3n2CCC3)c1 | -16.1%
O=C(Cc1csc(SCc2ccc(Cl)cc2)n1)Nc1ccc2c(c1)OCO2 | 1%
O=C(C[C@@H]1C/C=C/CC[C@H](Cc2ccc(F)cc2)C(=O)OC[C@@H](Cc2ccccc2)NC1=O)NCCO | -9.28%
COc1ccc(OCC(O)CNc2ccc(C)cc2)cc1 (stereo not given) | 36% (active)
Cc1cc(C(=O)NCC2CCCN2c2ccccc2)no1 (stereo not given) | 0%
Cc1cc(-c2nnc(NC(=O)C(C)C)o2)nn1C | -2%
Cc1ccccc1OCC(=O)NCCS(=O)(=O)N1CCN(Cc2ccccc2)CC1 | -5%
CCOC(=O)N1CCN(C(=O)Cn2nc(C(F)(F)F)n(C)c2=O)CC1 | 2%
O=C(COc1ccc(Cl)cc1Cl)NCC(=O)N/N=C\c1cccs1 | -6%
COc1ccccc1C(CNC(=O)c1ccc2c(c1)OCO2)OC (stereo not given) | -10%
N#Cc1nccnc1O[C@H]1CCCN(C(=O)c2ccc3nc[nH]c3c2)C1 | -19%
N#CCCSc1ccccc1NC(=O)c1ccc([N+](=O)[O-])o1 | -9%
Cc1ccc2c(c1)C1CN(C)CCC1N2S(=O)(=O)c1ccc(Oc2ccc([N+](=O)[O-])cc2)cc1 (stereo not given) | 17.5%
CCCN1CCCc2cc(CCNC(=O)c3ccco3)ccc21 | 56% (active)
CCOc1ccc(-c2ccc(=O)n(CCNC(=O)C3CC3)n2)cc1 | 6%
O=C(Nc1ccccc1-c1ccc(=O)[nH]n1)c1ccncc1 | -12%
O=S(=O)(Cc1ccccc1)NCC1CCN(c2cnccn2)CC1 | -1%
COCCOCc1ccc(O)c2ncccc12 | 114% (active)
Cc1cc(C(=O)OCC(=O)NCc2ccco2)c(C)n1-c1ccccc1 | -5.93%
O=C(Nc1nncs1)c1ccc(S(=O)(=O)NC2CC2)cc1 | 0% and -28%
NCCc1csc2nc(-c3cccc(F)c3)nn12 | 16%

SMILES | inhibition
Cn1nnc2c(N3CC(C(=O)Nc4ccc5cn[nH]c5c4)C3)ncnc21 | 2%
Cc1ccc(CN2CC(C(=O)N3CCN(S(=O)(=O)c4ccccc4)CC3)CC2=O)cc1 (stereo not given) | -17.9%
CSc1ccccc1NC(=O)C(=O)NC[C@]1(O)CCc2ccccc2C1 | -6%
O=S(=O)(NCC1(CO)CC1)c1cccc(Cl)c1 | -9%
Cc1cccc2[nH]c(COc3ccc(F)cc3)nc12 | -4%
CN(c1ccccc1)c1ccc([N+](=O)[O-])c2nonc12 | 32.9%
COc1ccc(OCc2nc(-c3ccccn3)n[nH]2)cc1 | 101% (active)
COc1ccc(NC(=O)Cn2ncn3nc(-c4ccc(F)cc4)cc3c2=O)cc1Cl | 6%
C/C(=N/N=C1/NC(=O)CS1)c1ccccc1 | -2%
Oc1ccc(CN2CCCC2)c2cccnc12 | 106% (active)
c1cncc(-c2nnc3sc(-c4cc5ccccc5o4)nn23)c1 | -28%
COc1ccccc1-c1nnc2n1N=C(c1ccc(Br)cc1)CS2 | -20%
Cc1ccc2c(c1)C1CN(C)CCC1N2S(=O)(=O)c1cccc(F)c1 (stereo not given) | 39.2% (active)
Cc1nc2oc(-c3ccccc3)nc2cc1NC(=O)c1cc(=O)c2ccccc2o1 | -8%
O=C(O)/C=C\C(=O)NCc1ccc2c(c1)OCO2 | -5%
Cn1nc(CNS(=O)(=O)C2CC2)cc1-c1ccco1 | -8%
COc1cccc(OC)c1C(=O)N1CCN(Cc2cccnc2)CC1 | 49% (active)
O=C(CSc1ccccc1)Nc1nc(-c2ccccn2)cs1 | -20%
COc1ccc(Cn2c(CO)cnc2SCC(=O)Nc2cccc3ccccc23)cc1 | 41% (active)
Cc1oc(-c2ccc(Cl)cc2)cc1C(=O)Nc1ccc(S(N)(=O)=O)cc1 | -10%
CC(C)C1Nc2ccccc2C(=O)N1CC(=O)Nc1nc(-c2ccccn2)cs1 (stereo not given) | 94.5% (active)
O=C(Nc1nnc(C2CCCO2)o1)c1cc2ccccc2oc1=O (stereo not given) | 4%
Cc1cc(NC(=O)C(=O)NCc2cccnc2)ccc1N1CCCC1=O | 0%
NS(=O)(=O)c1ccc(NC(=O)c2cn(Cc3cccc(F)c3)nc2OCc2cccc(F)c2)cc1 | -16%

SMILES | inhibition
O=C(CSc1ccc(-c2cccnc2)nn1)NCCc1ccccc1 | -2%
CCN(CC)c1ccc(C=NNC(=O)c2c[nH]c3ccccc23)cc1 | 16.7%
C=C1Cn2c(nnc2-c2ccc(Br)cc2)S1 | 97% (active)
Cc1ccc(SCCC(=O)Nc2cccc(Cl)c2Cl)cc1 | -17% and -19%
O=S(=O)(CCc1ccccc1)NCC(O)c1ccoc1 (stereo not given) | -25%
O=C(NCCN1CCOC(c2ccccc2)C1)C1CC1 (stereo not given) | -7%
COc1ccc(S(=O)(=O)N2CCOCC2)cc1NC(=O)CSc1ncnc2ccccc12 | -9.78%
COc1ccc(-c2cnc(SCC(=O)Nc3nccs3)n2-c2cccc(Cl)c2)cc1 | -6%
Cc1ccccc1OCCC(=O)Nc1c(C)n(C)n(-c2ccccc2)c1=O | -12.4%
COc1cccc(CCNC(=O)C2CS(=O)(=O)CN2C(=O)c2ccccc2)c1 (stereo not given) | -9%
CCc1ccc(S(=O)(=O)NN=Cc2ccc3c(c2)OCO3)cc1 | -15.4%
O=C(CSc1nc2c(c(=O)[nH]1)CN(Cc1ccc(F)cc1)CC2)Nc1ccc(F)c(Cl)c1 | 0%
COc1ncc(NC(=O)Nc2ccc(C)c(Cl)c2)c(N(C)C)n1 | 10%
O=C(C1CCCC1)N1CCc2ccc(NS(=O)(=O)CCc3ccccc3)cc21 | 5%
Cn1ccnc1S(=O)(=O)C1CCN(C(=O)c2ccc3nsnc3c2)CC1 | -12%
CS(=O)(=O)N1CCC(CNC(=O)c2nc3ccccc3s2)CC1 | -21%
CCCCc1ccc(Nc2c(C(=O)N3CCSCC3)cnc3nc(C)ccc23)cc1 | -6%
CC(=O)c1c(C)n(-c2ccc(N(C)C)cc2)c2ccc(OCC(N)=O)cc12 | -18.2%
Cn1cc(C(=O)NCC2(c3ccsc3)CCCC2)nn1 | -24%
CC1CCN(c2oc(-c3ccccc3F)nc2C#N)CC1 | 42.8% (active)
Cc1cc(C)c2c(n1)nn1c(NCc3ccc(Cl)cc3Cl)cc(C)nc21 | -9%
COc1ccc2nc(N(CCN3CCOCC3)C(=O)c3ccccc3S(C)(=O)=O)sc2c1 | 0%
CON=Cc1ccc(N2CCOCC2)c([N+](=O)[O-])c1 | -5.72%
COc1ccccc1C(=O)N1CCN=C1SCc1cccnc1 | -0.73%

SMILES | inhibition
C/C(=N\Nc1ccc(S(N)(=O)=O)cc1[N+](=O)[O-])c1cccs1 | inactive
O=C(C1CC(=O)N(c2ccc(F)cc2)C1)N1CCN(c2ccccc2)CC1 (stereo not given) | -4.67%
CN(C)CCN(C(=O)CCOc1ccccc1)c1nc2cc3c(cc2s1)OCO3 | 7%
CNC(=O)NC(=O)C(C)N1CCN(C/C=C/c2ccccc2)CC1 (stereo not given) | 7.15%
COCCN1CCCc2ccc(NS(=O)(=O)c3ccc(C)c(Cl)c3)cc21 | 54% (active)
O=C(c1ccc(Cl)s1)N(Cc1nnc(-c2ccccc2Cl)o1)C1CC1 | -3.73%
COc1ccc2nc(N=C(N)NC(=O)N3c4ccccc4Sc4ccccc43)nc(C)c2c1 | -5.89%
O=C(Nc1nc(-c2ccc(Cl)cc2Cl)cs1)c1ccc(N2C(=O)CCC2=O)cc1 | 64% (active)
COc1ccc(OC)c2sc(N(CCCN3CCOCC3)C(=O)c3cc(C)no3)nc12 | 3%
CC(C)NC(=O)c1ccccc1Nc1c([N+](=O)[O-])cc(C(F)(F)F)cc1[N+](=O)[O-] | 56% (active)
Cc1ccc2nc(N(CCN(C)C)C(=O)c3ccc(S(=O)(=O)N4CCCCCC4)cc3)sc2c1 | 35% (active)
Cc1ccc2nc3sc(Nc4ccc(C)c(Cl)c4)nn3c(=O)c2c1 | -4%
COc1ccccc1CCNC(=O)CSc1ccc(-c2ccccn2)nn1 | 81.7% (active)
O=C1c2ccccc2NC(c2ccccn2)N1NS(=O)(=O)c1ccccc1 (stereo not given) | -13.5%
CCCN1CCCc2cc(CCNS(=O)(=O)c3ccc(NC(C)=O)cc3)ccc21 | 85% (active)
O=C(c1ccccc1F)N1CCN(c2ccc(-c3cccnc3)nn2)CC1 | -8% and -16%
CN(C)CCCN(C(=O)c1ccc(S(=O)(=O)N2CCCc3ccccc32)cc1)c1nc2ccc(F)cc2s1 | 42% (active)
O=C(NCCCn1ncccc1=O)c1cccc(C(F)(F)F)c1 | -10%
CN(C)c1nn(CC(=O)NCc2ccc3c(c2)OCO3)cc1-c1ccc(Cl)cc1 | 1%
Cc1cccc(OCCNC(=S)NC(=O)c2cccnc2)c1 | 1.76%
CCOCC(=O)NCc1ccc2c(c1)cc(C)n2C | 0.95%
COc1cccc(NC(=O)C2C(c3ccccc3)C2(Cl)Cl)c1 (stereo not given) | -12.2%
O=C(CSc1nnc(-c2ccc3c(c2)OCCO3)o1)Nc1nc(-c2ccccc2)cs1 | -3%
